# According to PubChem BioAssay (NCI):
# Compounds without any hit were thinned out: in the full panel of roughly 83,000, 20% have a hit.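 In brief: 96-well plates, 48 h treatment, single concentration, percent growth endpoint.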 Values without a mark were called inactive. The source made the active and inactive calls. Rule for the calls: active = growth percent below 10; inactive = the rest.
# Columns and labels:
# Experiment in all cases: NCI-60 one-dose screen, 48 h (100 = growth as untreated, 0 = no growth, -100 = all killed)
# Details in all cases: 10 µM unless noted
# HCT-15 colon = system: HCT-15 colon
# HT29 colon = system: HT29 colon
# SNB-75 CNS = system: SNB-75 CNS
# SNB-19 CNS = system: SNB-19 CNS
# PC-3 prostate = system: PC-3 prostate
# SK-MEL-5 melanoma = system: SK-MEL-5 melanoma
# UACC-62 melanoma = system: UACC-62 melanoma
# LOX IMVI melanoma = system: LOX IMVI melanoma
# SK-MEL-28 melanoma = system: SK-MEL-28 melanoma
# U251 CNS = system: U251 CNS
Structure (SMILES),growth (HCT-15 colon),growth (HT29 colon),growth (SNB-75 CNS),growth (SNB-19 CNS),growth (PC-3 prostate),growth (SK-MEL-5 melanoma),growth (UACC-62 melanoma),growth (LOX IMVI melanoma),growth (SK-MEL-28 melanoma),growth (U251 CNS) [%]
Oc1c(N=Nc2nn[nH]n2)ccc2ccccc12,68.2%,81.8%,143%,92.6%,67.6%,38.4%,77%,78%,94.6%,–
Cc1[nH]c(=O)[nH]c(=O)c1CCSSCCc1c(C)[nH]c(=O)[nH]c1=O,113%,99.2%,97.1%,105%,99.6%,103%,104%,97.8%,114%,–
Cc1ccc(-c2c3c(N)c4c(nc3nc3c2c(C)nn3-c2ccccc2)CCC4)cc1,15%,3.96% (active),105%,99.4%,91.1%,90.4%,99.8%,-31% (active),70.2%,–
Cc1ccc(S(=O)(=O)N2CCN(C(=O)CSc3nc4ccc(C)cc4[nH]3)CC2)cc1,110%,117%,109%,100%,88.3%,116%,82.3%,101%,85.3%,–
CC1CN(CC(O)c2ccc(Br)cc2)CCO1 (stereo not drawn),107%,113%,91.4%,105%,101%,108%,108%,107%,119%,–
C#C[C@]1(O)CCC2C3CCc4cc(O)ccc4C3CC[C@@]21C (stereo partly drawn),31.9%,11.7%,38.8%,53.1%,64.9%,8.95% (active),30.5%,41.8%,59.2%,–
CCCCCCCCCCCCC1CCCC(C)C1 (stereo not drawn),97.5%,101%,64.8%,104%,88.8%,101%,102%,99.7%,88.9%,–
O=[N+]([O-])c1ccc(NS(=O)(=O)c2ccc(Cl)c(Cl)c2)cc1,88.7%,102%,86.7%,70.1%,66.5%,40.2%,38.8%,93.3%,78.4%,–
COc1cc(/C=C/C(=O)CC(=O)/C=C/c2ccc(OC(=O)CCNC34CC5CC(CC(C5)C3)C4)c(OC)c2)ccc1OC(=O)CCNC12CC3CC(CC(C3)C1)C2,46.9%,-70.6% (active),7.02% (active),29.6%,21%,25.3%,43.2%,0.619% (active),33.6%,–
O=C(N/N=C/c1cccc(O)c1O)c1ccccc1,22.7%,26.4%,41%,35.7%,28.9%,0.968% (active),-9.23% (active),7.69% (active),30.5%,–
O=C1/C(=C/c2ccc(F)cc2)Cc2ccccc21,94.6%,91%,83.4%,92.3%,97.8%,99.9%,95.1%,103%,105%,–
O=C(Nc1ccc(Cl)cc1)Nc1nc2ccc(OC(F)(F)F)cc2o1,77.5%,84.7%,97%,93.2%,44.7%,90.8%,82.9%,103%,108%,–
O=C(/C=C/c1c(-c2ccccc2)[nH]c2ccccc12)S(=O)(=O)c1ccccc1,38.1%,34%,84.5%,82.4%,36.5%,37.4%,39.1%,56.5%,72.5%,–
O=C(NCCCl)NCCN1c2nc3ccccc3cc2Sc2cc3ccccc3nc21,51.9%,36.2%,-5.93% (active),63.9%,25.3%,9.61% (active),47.4%,49.7%,86.4%,–
O=C1/C(=C/c2ccccc2Cl)CCc2ccccc21,104%,97.2%,105%,89.7%,95.6%,102%,94.2%,91.7%,101%,–
Cc1cn(C(C=O)OC(C=O)CO)c(=O)[nH]c1=O (stereo not drawn),102%,110%,75.1%,101%,102%,105%,106%,103%,99.1%,–
c1ccc(Nc2ccc(Nc3nc(-c4ccccc4)nc4ccccc34)cc2)cc1,37.5%,29.7%,–,100%,74%,90.3%,86.6%,52.4%,93.7%,77
COc1ccc(OC)c(CCn2cncc2-c2c[nH]c3cc(Br)ccc23)c1,25.1%,10.2%,–,50.1%,34.5%,-75.8% (active),36.8%,37%,57.5%,34.9
COc1ccc(/C=C2\CCc3ccccc3C2=O)cc1,91.3%,80.4%,69.3%,–,82.1%,99.3%,83%,77.2%,84.9%,–
O=C(Nc1cccc(Cl)c1)Nc1cccc(Cl)c1,60.9%,82.1%,94.7%,–,26.8%,79.2%,43.7%,89.1%,95%,63.5
O=C1Nc2ccc(Cl)cc2/C1=C/c1cccs1,51.9%,110%,84.2%,84.3%,–,–,–,86.7%,113%,–
c1ccc(-c2nc(Nc3nccnn3)c3ccccc3n2)cc1,98.2%,98.8%,–,93.6%,101%,99.1%,87.8%,96%,103%,92.9
COc1ccc(C2CC(c3ccc(Nc4ccnc5cc(Cl)ccc45)cc3)=NN2C(C)=O)cc1 (stereo not drawn),44.2%,27.4%,75.8%,82.4%,53.3%,5.89% (active),–,60.5%,70.2%,–
N/C(=N\c1nc2ccccc2s1)NC(=O)Nc1ccccc1Cl,23.9%,5.03% (active),–,37.4%,27.8%,23.8%,–,36.2%,46.8%,19.1
Cc1ccccc1NC(=O)N/C(N)=N/c1nc2ccccc2s1,20.2%,5% (active),–,31.8%,36.3%,-53.3% (active),38.8%,21.7%,54.6%,20.3
COc1ccc2nc(NC(=O)CN3CCn4c(nnc4C(F)(F)F)C3)sc2c1,93.3%,98.4%,–,90.5%,98.6%,79.2%,83.9%,96.6%,102%,91.6
Cc1nn(-c2ccccc2)c2nc(N)c(C3=NCCO3)nc12,98%,100%,73.1%,100%,81.4%,97.4%,–,94.7%,103%,–
Nc1nc(Nc2ccccc2SSc2ccccc2Nc2nc(N)nc(-c3ccc(I)cc3)n2)nc(-c2ccc(I)cc2)n1,36.4%,97.8%,–,37.4%,19.1%,81.4%,81.6%,-0.613% (active),94.7%,34.5
COc1ccc2c(c1)c(CC(=O)[Se]C)c(C)n2C(=O)c1ccc(Cl)cc1,14.9%,2.05% (active),–,24%,24.2%,-63.9% (active),33.6%,-69.5% (active),-7.85% (active),14.9
CN1CCN(CCCOc2ccc3ncnc(Nc4ccc(OCc5cccc(F)c5)c(Cl)c4)c3c2)CC1,-50.8% (active),-49.5% (active),65.1%,3.46% (active),-18.9% (active),-98.2% (active),-57.8% (active),-92.9% (active),-86.6% (active),–
